Values without a mark were called inactive. How the calls were made is not given here.
These compounds were tested on Aerobactin synthetase IucA (Klebsiella pneumoniae, hypervirulent) (assay: biochemical IucA inhibition screen of LOPAC library by absorbance (AID 1346212;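 further: 100% = no compound wells and 0% = no enzyme wells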)). Settings: IucA enzyme assay, absorbance (OD) readout; stronger effect = lower value;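 tested at 8 µM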.

SMILES | remaining activity [%]
CC[C@]1(O)C[C@H]2CN(CCc3c([nH]c4ccccc34)[C@@](C(=O)OC)(c3cc4c(cc3OC)N(C=O)[C@H]3[C@@](O)(C(=O)OC)[C@H](OC(C)=O)[C@]5(CC)C=CCN6CC[C@]43[C@@H]65)C2)C1 | 109
COc1ccc(NC(=O)c2ccc(-c3ccc(-c4noc(C)n4)cc3C)cc2)cc1N1CCN(C)CC1 | 112
Clc1ccc(N2CCN(Cc3c[nH]c4ncccc34)CC2)cc1 | 92
O=C(O)c1ccccc1Nc1cccc(OCc2ccc3ccccc3n2)c1 | 125
CC(=O)S[C@@H]1CC2=CC(=O)CC[C@]2(C)[C@H]2CC[C@@]3(C)[C@@H](CC[C@@]34CCC(=O)O4)[C@H]12 | 108
Cc1ccc2c(c1)C(N1CCN(C)CC1)=Nc1cccnc1N2 | 126
COc1cc2ncnc(Nc3cccc(Cl)c3)c2cc1OC | 106
CCOC(=O)C1=C(C)NC(C)=C(C(=O)OC)C1c1cccc([N+](=O)[O-])c1 (stereo not given) | 112
COc1ccc(Cl)cc1NC(=O)Nc1cc(C)nc2ccccc12 | 95
CC(/C=C/c1cccc(Oc2ccc(F)cc2)c1)N(O)C(N)=O (stereo not given) | 99.1
CC(C)C[C@H](NC(=O)[C@@H](O)[C@H](N)Cc1ccccc1)C(=O)O | 108
CNCC[C@@H](Oc1ccc(C(F)(F)F)cc1)c1ccccc1 | 105
CN1CCC(=C2c3ccccc3C=Cc3ccccc32)CC1 | 123
COCCCC/C(=N\OCCN)c1ccc(C(F)(F)F)cc1 | 100
CC(C)(CO)Cc1cc(C(C)(C)C)c(O)c(C(C)(C)C)c1 | 109
C#C[C@]1(O)CC[C@H]2[C@@H]3CCC4=Cc5oncc5C[C@]4(C)[C@H]3CC[C@@]21C | 101
Cc1cc2c(cc1Cl)N(C(=O)Nc1cccc3ncccc13)CC2 | 103
CN1CCc2cccc3c2[C@H]1Cc1ccc(O)c(O)c1-3 | 107
N=C(N)c1ccccc1 | 121
CC[C@H](CO)Nc1nc(NCc2ccccc2)c2ncn(C(C)C)c2n1 | 123

SMILES | remaining activity [%]
COc1ccc(CCn2nnnc2C2(c3ccc(C)cc3)CC2)cc1 | 115
COc1cccc(-c2cc(=O)c3ccccc3o2)c1N | 95.7
CCCCCCCCCC[Si](C)(C)CCC(=O)NC(Cc1ccc(C)cc1)c1ccccc1 (stereo not given) | 116
O=C(O)C1=CCCN(CCON=C(c2ccccc2)c2ccccc2)C1 | 104
CC(C)(C)c1onc(OCP(=O)(O)O)c1CC(N)C(=O)O (stereo not given) | 112
C[N+]1(C)[C@@H]2CC(OC(=O)[C@H](CO)c3ccccc3)C[C@H]1[C@@H]1O[C@@H]12 (stereo not given in full) | 112
COc1ccccc1N1CCN(CCCCNC(=O)c2ccc3ccccc3c2)CC1 | 118
COc1ccc2c(c1)CC[C@@H]1[C@@H]2CC[C@]2(C)[C@@H](NCCCCCCN3C(=O)C=CC3=O)CC[C@@H]12 | 111
CCCCCCCCCCC/C=C\C(C)(C)/C=C\CCCC(=O)O | 86.5
C[N+](C)(C)CCOC(=O)CCC(=O)OCC[N+](C)(C)C | 123
CC1(C)CCC=[N+]1[O-] | 120
N[C@@H](Cc1cnc[nH]1)C(=O)O | 113
CCCn1c(=O)c2[nH]c(-c3ccc(S(=O)(=O)O)cc3)nc2n(CCC)c1=O | 111
O=[N+]([O-])c1ccc(CSc2ncnc3c2ncn3[C@@H]2O[C@H](CO)[C@@H](O)[C@H]2O)cc1 | 126
CC1CNCCN1S(=O)(=O)c1cccc2cnccc12 (stereo not given) | 95.7
CNCCNS(=O)(=O)c1cccc2cnccc12 | 102
CNC(=O)[C@H]1O[C@@H](n2cnc3c(NCc4cccc(I)c4)ncnc32)[C@H](O)[C@@H]1O | 114
Cn1cc(C(F)(F)F)nc1-c1ccc(OCC(O)CNCCOc2ccc(O)c(C(N)=O)c2)cc1 (stereo not given) | 96.8
Cn1c(=O)[nH]c2ncn(C)c2c1=O | 113
COc1cccc2c1[C@@H]1CN(CCCCn3c(=O)[nH]c4c(sc5ncc(-c6ccccc6)nc54)c3=O)C[C@@H]1CO2 | 98.2
